High-throughput results (PubChem)
Only some compounds are listed: those with a hit (about 2.4% of all), similar ones and a draw of the others.
Nrf2 ARE act = activates Nrf2 signaling. 410,000 tested, 0.31% active. AID 624171. Potency, µM (titrated, usually from 46.1 µM), for inactives: top-dose activation, usual class: activators. AREc32 ARE-luciferase reporter (MCF7-derived line), luminescence, 24 h; further: % of control where 0% means no effect; nearly all actives have a fitted effect of over 65% in size
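Luciferase luminescence (Steady-Glo, 30 min at room temperature) served as the read-out of ARE activation in AREc32 cells treated with compounds for 24 hr at 37 deg C.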
Nrf2 block = inhibitors of Nrf2 signaling; 360,000 tested, 2.1% active; Potency, µM (top dose mostly 46 µM), inactives show at the highest dose activity change, negative = inhibition, usual class: inhibitors; A549 ARE-Fluc reporter, luciferase luminescence, 18-24 h; further: on the % scale 0 is the no-effect control and ±100 the full control effect; nearly all actives have a fitted effect of over 60% in size
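Concentration-response testing used A549 ARE_Fluc cells at 5000 cells/well. Following an 18-24 h compound incubation, viability was read by fluorescence (Ex 405/Em 525) and luciferase output by luminescence.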
Epigenetic reg = regulators of epigenetic silencing causing reporter derepression in mouse cells; murine LDR cells, GFP reporter derepression, 30 h; Potency, µM (highest dose often 53.9 µM), inactives show at the highest dose GFP activation, most hits filed as activators; 280,000 tested, 0.2% active; further: % of control where 0% means no effect; nearly all actives have a fitted effect of over 60% in size
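Murine LDR cells carrying a silenced, genomically integrated CMV-driven GFP reporter were exposed to compound for 30 hours at 37 C. After PBS washes, GFP-positive cells (20–120 um objects) were counted by laser-scanning microplate cytometry.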
PINK1 modulator = changes PINK1 expression; Potency, µM (doses to about 76.6 µM), inactives show top-dose activation (PINK1 increase), hits mostly activators; 410,000 tested, 0.2% active; AID 624263; PINK1 immunofluorescence, high-content cytometry, 24 h; active means well fitted activation curve with a large enough effect; inconclusive means small, poorly fitted or top-dose-only effect; cell line not stated here; further: % of control where 0% means no effect; nearly all actives have a fitted effect of over 65% in size
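Stable cell line, 250 cells/well, 12 h attachment; compounds pinned at 5 concentrations, 24 h; CCCP control. Fixed with nuclear dye, primary antibodies 12 h at 10 degrees C, secondary plus cell stain; laser-scanning cytometer read.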
A549 tox = A549 cytotoxicity, counter-screen for Nrf2 inhibitors. A549 ARE-Fluc cells, CellTiter-Fluor viability, 18-24 h. Potency, µM (series often up to 46 µM), without a hit: top-dose activity change, negative = cytotoxicity, actives largely listed as inhibitors. 390,000 tested, 0.16% active. AID 504648; further: on the % scale 0 is the no-effect control and ±100 the full control effect
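A549 ARE_Fluc cells in 5% FBS OPTI-MEM were exposed to compounds in concentration-response for 18-24 h at 37 deg C. Viability was read by CellTiter-Fluor fluorescence (Ex 405/Em 525) after 30 min, before the luciferase read.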
* hit, by the source's call; ? = inconclusive; nt = not tested or not shown; [ ] = dose if it differs, or a comment. Unless noted, the call rests on the fitted dose curve; in most records, active means well fitted curve in the direction sought with a large enough effect; inconclusive means small, poorly fitted or top-dose-only effect, or another doubt; inactive means no such curve, though single readings can be large; an effect the other way counts as inactive or inconclusive. Potency means the concentration at half of the fitted maximal effect.

SMILES	Nrf2 ARE act	Nrf2 block	Epigenetic reg	PINK1 modulator	A549 tox
CS(=O)(=O)Nc1ccc(N2CCN(c3ccc(C(F)(F)F)cn3)CC2)nc1	-1%	7.3µM*	0%	1%	-7%
COc1ccc(CNC(=O)CCCn2c(=O)c3cccn3c3ccc(F)cc32)cc1OC	5%	-3%	1%	2%	9%
Cc1ccc(OCC(=O)N(Cc2nc(-c3ccccc3)no2)C(C)C)cc1C	4%	nt	-1%	3%	2%
O=C(CSc1nnc2scc(-c3ccccc3)n12)Nc1nsc(-c2ccc(Cl)cc2)n1	0%	?	nt	1%	-13%
Cc1cccc(-n2c(CCn3nc(C)c([N+](=O)[O-])c3C)n[nH]c2=S)c1	0%	3%	0%	11µM*	-10%[1.84 µM]
O=C(Nc1ccc(Br)cc1)C1CCN(S(=O)(=O)c2cccc3nsnc23)CC1	-1%	1%	4%	6%	14%
COc1cc(-c2cc(C)c3cccc(OC)c3n2)cc2c1OCCN(C(=O)CC1NC(=O)c3ccccc31)C2 (configuration not stated)	nt	nt	nt	-1%	nt
O=S1(=O)N=C(Oc2ccccc2C(F)(F)F)c2ccccc21	nt	?	nt	nt	3%
Cc1ccc(OCC(=O)N/N=C\c2cccs2)c([N+](=O)[O-])c1	14%	?	-3%	0%	11%
Cc1ccc2oc(=O)c(/C=C(\O)c3cccs3)nc2c1	16µM*	?	-1%	-1%	0%
Cc1c(CCC(=O)N2CCC[C@H]2C(=O)O)c(=O)oc2c(C)c3oc4c(c3cc12)CCCC4	-3%	6.5µM*	nt	0%	-9%
Cc1ccc(C(=O)Nc2ccc(NC(=O)c3cccs3)cc2)cc1C	0%	?	2%	2%	-14%
CCc1nc(NCc2ccco2)c2oc3ccccc3c2n1	10%	0%	3%	0%	-3%
CCOc1ccc(Nc2oc(-c3cccs3)nc2C#N)cc1	2%	16µM*	-1%	8%[38.3 µM]	-20%
CC(=O)Nc1ccc(C(=O)N2CCCC(n3cc(C(=O)NCC(C)C)nn3)C2)cc1 (configuration not stated)	nt	nt	nt	1%	nt
CCOC(=O)c1ccc(NC(=O)CSc2nc(=O)n(CCN3CCOCC3)c3c2CCC3)cc1	4%	18µM*	nt	-2%	0%
Cc1cnc(-n2ncc(C(=O)N(C)CC3COCCO3)c2C2CC2)nc1-c1cccs1 (configuration not stated)	nt	nt	nt	0%	nt
CN(C)c1ccc(-c2nc(NCc3cccnc3)c3ccccc3n2)cc1	nt	nt	?	1%	nt
c1ccc2oc(CCc3nc4ccccc4o3)nc2c1	1%	5%	-2%	7%	8%
Cc1c(CCC(C)C)c(=O)n2c([nH]c3ccccc32)c1C#N	0%	?	-1%	1%	-9%
CCCOCc1cc(CN2CCN(c3cccc(Cl)c3)CC2)c(O)c2ncccc12	-2%	?	?	?	5%
CCC(C)N=Cc1c(NCc2ccco2)nc2c(C)cccn2c1=O (configuration not stated)	13µM*	-5%	1%	0%	-5%
COC1=C(N)C(=O)c2nc(-c3nc(C(=O)O)c(C)c(-c4ccc(OC)c(OC)c4O)c3N)ccc2C1=O	-4%	0.073µM*	-4%	0%	2.6µM*
C=Cc1ccc(Cn2c(C(=O)O)c(CNC3CCCCC3)c3ccc(OC)cc32)cc1	3%	?	7%	-1%	?
COc1ccc(Cl)cc1NC(=O)c1cccc([N+](=O)[O-])c1O	3%	?	nt	22µM*	?
SMILES	Nrf2 ARE act	Nrf2 block	Epigenetic reg	PINK1 modulator	A549 tox
Cc1ccc(C)c(N2CCN(C(=O)Nc3ccc4c(c3)N(C)C(=O)CS4)CC2)c1	11%	16µM*	0%	7%	-5%
COc1ccc(N2CCN(c3c4c(nc5nncn35)CCC4)CC2)cc1	0%	21µM*	0%	1%	2%
Nc1ccc(-c2cnc(N)c(C(=O)c3cccnc3)n2)cn1	-4%	15µM*	nt	-1%	?
CC(C)Cn1c(N)c(C(=O)COC(=O)C2CCCCC2)c(=O)n(C)c1=O	0%	?	-1%	-1%	-9%
O=C(NCc1nnc2n1CCN(Cc1cc(F)cc(F)c1)CC2)c1cccc(F)c1	nt	nt	nt	4%	nt
COCCn1c(=S)[nH]c2cc(C(=O)N3CCN(c4cccc(Cl)c4)CC3)ccc2c1=O	3%	21µM*	nt	0%	?
CC(C)(C)c1ccc(-c2noc(CCC(=O)NCC3CCCO3)n2)cc1 (configuration not stated)	-2%	0.58µM*	1%	13%[38.3 µM]	-4%
COc1ccc(C2c3c(N)nc(Cc4ccccc4)nc3Oc3ccc4ccccc4c32)cc1OC (configuration not stated)	nt	?	nt	nt	-11%
COc1ccc(NC(=O)c2ccco2)cc1NC(=O)COc1cc(C)ccc1C(C)C	-1%	18µM*	-1%	3%	-19%
O=C1c2ccccc2-c2onc3ccc(NCc4ccco4)c1c23	?	-28%	2%	?	?
CC1CCCN(S(=O)(=O)c2ccc(C(=O)Nc3nnc(-c4ccccc4Cl)o3)cc2)C1 (configuration not stated)	1%	?	-1%	2%	-4%
Cc1ccc(S(=O)(=O)Nc2ccc(O)c(C(=O)O)c2)c(C)c1	nt	nt	-3%	nt	nt
CCCNC(=O)c1ccc(-n2c(-c3ccccc3)cc3c2CCCCC3)cc1	13µM*	2%	1%	9%	4%
CC(C)=CCC/C(C)=C/CO/N=C1/C[C@@H](O)[C@@H](O)[C@@H]2[C@@H]3C(=O)N(C[C@@H]4CCCO4)C(=O)[C@H]3CC[C@@H]12	nt	nt	1%[10.1 µM]	nt	nt
O=C(Nc1cccc(S(=O)(=O)N2CCCCCC2)c1)C1CCN(C(=O)c2ccc(F)cc2)CC1	0%	26µM*	nt	-1%	-4%
O=c1c2cn[nH]c2nc(SCc2ccc3c(c2)OCCO3)n1-c1ccccc1	3%	21µM*	-1%	2%	-16%
O=C(NCCCN1CCN(c2ccccc2F)CC1)c1sc2ncccc2c1-n1cccc1	7%	nt	-2%	0%	-1%
CCCCn1cnc2c(SCc3ccc(Br)cc3)nc(N)nc21	5%	18µM*	nt	13%	-19%
CCn1c(COc2c(C)cccc2C)nnc1SCC(=O)N1CCN(c2ccccc2)CC1	3%	18µM*	0%	0%	?
COc1cc(OC)cc(-c2nnc(NC(=O)CCS(=O)(=O)c3ccc(F)cc3)o2)c1	?	21µM*	nt	0%	?
CCC(C(=O)Nc1cc(F)ccc1F)n1nc(C)c2c(C)n(-c3ccc(C)cc3)nc2c1=O (configuration not stated)	0%	23µM*	-1%	-1%	?
CCOC(=O)c1c(SCC(=O)Nc2nc3ccc(C)cc3s2)nc(=O)[nH]c1C	4%	nt	1%	-1%	-3%
C=CCN(CC=C)c1ccc(/C=C/c2ccnc3ccccc23)cc1	nt	nt	nt	-1%	nt
